Measured values published in PubChem BioAssay AID927 (National Center for Advancing Translational Sciences (NCATS), 2007).
In all, about 60,000 compounds went through this assay and about 65 (0.1%) were called active. Calls follow the shape of the dose curve; as a rule, active = well fitted inhibition curve with a large enough effect; inconclusive = small, poorly fitted or top-dose-only effect; inactive = no such curve, though single readings can be large or run the other way. The entries come from a sample that favours actives as a whole.

biological target: Ubiquitin carboxyl-terminal hydrolase 2 (Homo sapiens) (UniProt O75604); test: qHTS Assay for Inhibitors of Ubiquitin-specific Protease USP2a; conditions: USP2a enzymatic assay; Potency: qHTS inhibition; series mostly up to 38.3 µM; activity change, negative = inhibition: at the top concentration; also: nearly all actives have a fitted effect of over 60% in size
Sequence (O75604 whole entry, looked up): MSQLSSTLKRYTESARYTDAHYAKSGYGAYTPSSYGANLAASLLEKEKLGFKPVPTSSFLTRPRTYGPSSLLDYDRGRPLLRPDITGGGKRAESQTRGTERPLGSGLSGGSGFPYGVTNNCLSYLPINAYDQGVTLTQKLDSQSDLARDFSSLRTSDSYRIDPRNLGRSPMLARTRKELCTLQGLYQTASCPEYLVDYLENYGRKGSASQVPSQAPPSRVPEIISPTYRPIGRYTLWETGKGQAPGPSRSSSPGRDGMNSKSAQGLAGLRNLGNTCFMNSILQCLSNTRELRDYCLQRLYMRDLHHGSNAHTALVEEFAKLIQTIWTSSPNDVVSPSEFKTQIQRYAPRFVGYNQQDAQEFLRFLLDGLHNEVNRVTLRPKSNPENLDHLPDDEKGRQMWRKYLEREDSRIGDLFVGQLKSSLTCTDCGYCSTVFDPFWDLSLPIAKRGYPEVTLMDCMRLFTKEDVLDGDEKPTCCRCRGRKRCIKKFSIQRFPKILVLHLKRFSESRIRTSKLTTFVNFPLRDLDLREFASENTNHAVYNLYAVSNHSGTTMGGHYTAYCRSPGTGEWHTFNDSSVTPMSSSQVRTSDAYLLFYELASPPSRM
Text: NIH Molecular Libraries Screening Centers Network [MLSCN]
NIH Chemical Genomics Center [NCGC]
PI Name: Nicholson, Ben. Progenra Inc, Malvern, PA
Homeostasis of cellular proteins is maintained through a combination of synthesis and degradation. The pathway that accounts for the majority of protein degradation is the ubiquitin-proteasomal pathway. Ubiquitin (Ub) is highly conserved in all cells and the generation of a multi-Ub chain typically targets proteins for degradation by the proteasome. However, ubiquitination is highly reversible and dynamic. Deubiquitination, the reverse process, is catalyzed through the action of enzymes referred to as isopeptidases or deubiquitinating enzymes (DUBs). This group of enzymes is collectively responsible for maintaining adequate pools of free ubiquitin and regulating the ubiquitination status of cellular proteins. The class of DUBs referred to as the ubiquitin-specific proteases (USP) family functions endoproteolytically to cleave Ub chains from a wide range of protein substrates. USP2a deubiquitinates fatty acid synthase (FASN) which has recently been identified as an emerging oncology target. To identify inhibitors of USP2a a cell-free assay was employed.
The reporter enzyme chosen is phospholipase A2 (PLA2), which has an absolute requirement for a free amino terminus. Thus, fusion of a UBL to the N-terminus of PLA2 inactivates PLA2. When the UBL-PLA2 reporter enzyme is cleaved by USP2, the activated reporter can subsequently act on its substrate, which is the commercially available NBD C6-HPC (Invitrogen). Thus, this coupled assay gives a fluorescent read-out, which is generated through the cleavage of the PLA2 reporter enzyme. The assay, developed by Progenra, Inc. uses Ub-PLA2 and USP2a at near equal and low (nM) amounts and has been licensed for sale by LifeSensors, Inc. as the Ub-IsoPro1 kit.
NCGC Assay Protocol Summary:
The assay buffer, prepared fresh at the day of the assay, contains 20mM Tris-HCl pH 8.0, 2mM CaCl2, 2mM beta-Mercaptoethanol, 0.1% DMSO. 3ul of 40nM (20nM final) USP2 core, which is stored on ice, is dispensed into a medium-binding black solid Kalypsys 1,536 well plate using the Kalypsys dispenser. The assay plate is then pinned with 23nL compound with the Kalypsys pintool in columns 5-48. The controls are pinned as follows: column 1&2 two-fold dilutions of 2M NEM in duplicate; column 3 DMSO; column 4 2M NEM (final concentration 38.2mM). The assay plate is incubated at RT for 30min. Subsequently, 3uL of 40nM (20nM final) Ub-PLA2 and 40uM (20uM final) NBD C6-HPC (stored on ice and protected from light) were dispensed into the plate using the Kalypsys dispenser. Plates were read immediately (0 Hour) on an Envision (Perkin Elmer) plate reader using the following wavelengths Ex 460nm /Em 535nm. Then, the assay plates were incubated for 2.5 hours and read again on the Envision using the same settings
Data were normalized to the to AC100 inhibition (NEM). Concentration-response curves were fitted to the normalized data and the concentration-response curves were then classified based on curve quality (r2), response magnitude and degree of measured activity. The time zero reading was used to flag fluorescence artifacts.
Keywords: ubiquitination, deubiquitination, proteases, profluorescent, MLSMR, MLSCN, NIH Roadmap, qHTS, NCGC

Activity change, negative = inhibition, inactive:
Cc1nonc1NC(=O)c1ccccc1Br 4.87%
O=S(=O)(NCc1ccc2c(c1)OCO2)c1cccc2nsnc12 -1.28%
N#CC1=C(N)Oc2cc(O)ccc2C1C1CCCCC1 (stereo unspecified) -16.2%
Cc1cc(=O)[nH]c(=S)[nH]1 -1.68%
O=c1c(O)c(-c2ccc(O)cc2)oc2ccccc12 55.6%
O=C(c1cc(C(F)(F)F)cc(C(F)(F)F)c1)N1CCC2(CCCN(Cc3ccncc3)C2)CC1 53.1%
COc1ccc(C2CC(=O)C=C(NCC3CCCO3)C2)cc1 (stereo unspecified) 2.62%
COc1ccc2occ(C(=O)c3ccc(N=C(C)N(C)C)cc3)c2c1 11.4%
Cc1ccccc1-c1nc(N(C)Cc2ccco2)c2ccccc2n1 -9.88%
Cc1ccc(NC(=O)C2CC(c3ccc(F)cc3)=NO2)cc1 (stereo unspecified) -1.08%
CC(=NCc1ccco1)C1=C(O)c2ccccc2C1=O 9.53%
CC(=O)N1CCN(CCN=CC2=C(O)CC(C)(C)CC2=O)CC1 0.95%
Cc1c(O)cc(O)c2c(=O)c(-c3ccc(O)cc3)coc12 -6.86%
CCOc1cccc(C(=O)Nc2cccnc2)c1 3.24%
O=C(Oc1cc(OC(=O)c2ccccc2)c2c(c1)OC(c1ccc(OC(=O)c3ccccc3)c(OC(=O)c3ccccc3)c1)[C@@H](OC(=O)c1ccccc1)C2)c1ccccc1 (stereo partly specified) 5.9%
O=C1NS(=O)(=O)c2ccccc21 36%
CCC(CCC(C)C1CCC2C3CC=C4CC(O)CC[C@@]4(C)C3CC[C@@]12C)C(C)C (stereo partly specified) -2.58%
Cc1cc(C)c(C#N)c(SCc2ccc3c(c2)OCO3)n1 -11.2%
CC(C)c1nnc(NC(=O)C2CCCN2S(=O)(=O)c2ccc(Cl)cc2)s1 (stereo unspecified) 9%
COc1ccc(N(C(=O)c2cccnc2)S(=O)(=O)c2ccc3c(c2)n(C)c(=O)n3C)cc1 2.22%
O=c1c(-c2cc(F)cc(F)c2)nc2cnc(Oc3ccccc3)nc2n1C[C@H]1CCCO1 58.2%
Cc1ccc(C)c(NC(=O)C2CC(=O)N(C(C)C)C2)c1 (stereo unspecified) 0.265%
CCOC(=O)C1C(=O)OC2(CCCC2)C1C(=O)OCC (stereo unspecified) 2.95%
COC(=O)[C@H](C)NC(=O)Nc1ccc(OC(F)(F)F)cc1 2.63%
CCOC(=O)[C@H]1CCC[C@@H](NS(=O)(=O)c2ccc(NC(C)=O)cc2)C1 5.45%
CSCCC1NC2(C(=O)Nc3ccc(Cl)cc32)[C@@H]2C(=O)N(C3CCCC3)C(=O)[C@H]12 (stereo partly specified) 52.4%
Cn1c(=O)c2cn(-c3cccc4ccccc34)cc2n(C)c1=O 25.7%
CS(=O)(=O)N1CCC2(CCN(c3ccncc3)CC2)CC1 -3.96%
C=C1C([C@@]2(C)C(OC(C)=O)CC(=O)O[C@@](C)(COC(C)=O)C2CC(=O)OC)C(OC=O)C(OC(=O)C(O)C(C)CC)[C@]2(C)C(c3ccoc3)CC(=O)C12O (stereo partly specified) 40.3%
CN(C)c1cc(N)c2ccccc2n1 (tested in a mixture with another compound) -5%
Oc1ccc2c(c1)OCC1c3cc4c(cc3OC21)OCO4 (stereo unspecified) -11.2%
CCCCN(C)Cc1c(C)[nH]c2ccc(Cl)cc2c1=O -9.81%
CCCCCCOC(=O)NCC(O)c1ccccc1 (stereo unspecified) 7.61%
O=C1OC(C(O)CO)C(O)=C1O (stereo unspecified) -9.98%
C=CCn1c(CSc2nc3ccccc3s2)nnc1SCC(=O)NCc1ccco1 22.9%
Cc1ccc(N(C(=O)CC2NC(=O)NC2=O)C2(C(=O)NC3CCCC3)CCCCC2)cc1 (stereo unspecified) 14%
CC(C)C1=CC2=CC[C@@H]3[C@](C)(CO)CCC[C@]3(C)C2CC1 (stereo partly specified) 4.02%
CC1(C)OC2CC3C4CCC5=CC(=O)CCC5(C)C4(F)C(O)CC3(C)[C@]2(C(=O)CCl)O1 (stereo partly specified) 32.2%
Cc1ccc2nc(-c3ccc(SCC(=O)Nc4cc(C)on4)nc3)[nH]c2c1 33.2%
COc1cccc(C2/C(=C(/O)c3ccc(F)cc3)C(=O)C(=O)N2CCN(C)C)c1 (stereo unspecified) 4.13% [at 7.66 µM]
CC(=O)c1c(N2CCOCC2)nc(=S)n(-c2cc(C)ccc2C)c1C -3.02%
S=C1SCN(CCN2CCOCC2)CN1Cc1ccccc1 -1.7%
Cc1cc(=O)n2nc(N3CCCC(C(=O)N4CCN(C)CC4)C3)sc2n1 (stereo unspecified) -6.44%
Cc1nnc(SCCCn2c(N3CCCCC3)nc3c2c(=O)[nH]c(=O)n3C)s1 1.5%
Cc1cc(NC(=O)CSc2nnc(-c3ccc(Cl)s3)o2)no1 2%
CC(Sc1nncs1)C(=O)NCc1ccc2c(c1)OCO2 (stereo unspecified) -8.75%
CC(C)(O)CCC(O)[C@@](C)(O)C1CC[C@]2(O)C3=CC(=O)C4CC(O)C(O)C[C@]4(C)C3CC[C@]12C (stereo partly specified) -9.42%
COC(=O)[C@H](Cc1ccccc1)NC(=O)N1CC(C)OC(C)C1 (stereo partly specified) -0.592%
CN1CCC2(CC1)CCN(S(=O)(=O)c1ccccc1)CC2 -6.81%
O=C(CN1CCOCC1)Nc1c(-c2ccccc2)c2cc(Br)ccc2[nH]c1=O 21.4%
CC12C(=O)N(n3cnnc3)C(=O)C1C1C=CC2C1 (stereo unspecified) 0.802%
COc1cccc(C(CC(=O)NCCN2CCOCC2)NS(=O)(=O)c2ccc(C)cc2)c1OC (stereo unspecified) 4.84%
CC1CC[C@@]23CCC4(C)[C@@]5(C)CCC6C(C)(C)C(O)CC[C@@]6(C)C5C=C[C@@]4(OC2=O)C3C1C (stereo partly specified) 5.73%
O=C(CSc1nnc(-c2cccs2)n1-c1ccccc1)N1CCN(C(=O)c2ccco2)CC1 -9.08%
O=C1CCC(=O)N1CCOP1(=O)COc2ccccc2OC1 -1.14%
Cc1nnc(SCC(=O)NCCOc2ccc(Cl)cc2)n1-c1ccccc1 7.14%
CC(C)OCCCNC(=O)C1CC(=O)N(C2CCCCCCC2)C1 (stereo unspecified) 6.61%
COc1c2c(cc3occ(-c4ccc5c(c4)OCO5)c(=O)c13)OC(C)(C)C=C2 -26.3%
Nc1nc2c(nc(Cl)n2C2OC(CO)C(O)C2O)c(=O)[nH]1 (stereo unspecified) -13.1%
Cc1cccc(CC(=O)Nc2c3c(nn2-c2cccc(Cl)c2)CS(=O)C3)c1 (stereo unspecified) 7.15%
CCC(=O)N1c2ccc(S(=O)(=O)CCC(=O)N3CCN(c4ccccc4)CC3)cc2CC1C (stereo unspecified) 9.9%
COc1nc(Oc2ccc(=O)n(C)n2)nc(N(C)C)n1 0.801%
CCOc1ccccc1Nc1nnc(SCc2ccc(C(=O)OC)o2)s1 10.2%
CCCn1c(O)c(CN2CCCC(C)C2)c(C)c(C#N)c1=O (stereo unspecified) 4.37%
CC1(C)OC2CO[C@]3(COS(N)(=O)=O)OC(C)(C)OC3C2O1 (stereo partly specified) -7.19%
Nc1nc2nc(Cl)[nH]c2c(=O)[nH]1 18.5%
